This passage reports Percent Effect results from ChEMBL document CHEMBL3988442, “University of Dundee, Small-Polar-MMV Screening Library” (2021).

The target in experiment [1] is T1, Aspartate--tRNA(Asp/Asn) ligase (Mycobacterium tuberculosis (strain ATCC 25618 / H37Rv)) (UniProt P9WFW3). Note: in the data most compounds retested in dose-response had high values.
T1 sequence (whole entry): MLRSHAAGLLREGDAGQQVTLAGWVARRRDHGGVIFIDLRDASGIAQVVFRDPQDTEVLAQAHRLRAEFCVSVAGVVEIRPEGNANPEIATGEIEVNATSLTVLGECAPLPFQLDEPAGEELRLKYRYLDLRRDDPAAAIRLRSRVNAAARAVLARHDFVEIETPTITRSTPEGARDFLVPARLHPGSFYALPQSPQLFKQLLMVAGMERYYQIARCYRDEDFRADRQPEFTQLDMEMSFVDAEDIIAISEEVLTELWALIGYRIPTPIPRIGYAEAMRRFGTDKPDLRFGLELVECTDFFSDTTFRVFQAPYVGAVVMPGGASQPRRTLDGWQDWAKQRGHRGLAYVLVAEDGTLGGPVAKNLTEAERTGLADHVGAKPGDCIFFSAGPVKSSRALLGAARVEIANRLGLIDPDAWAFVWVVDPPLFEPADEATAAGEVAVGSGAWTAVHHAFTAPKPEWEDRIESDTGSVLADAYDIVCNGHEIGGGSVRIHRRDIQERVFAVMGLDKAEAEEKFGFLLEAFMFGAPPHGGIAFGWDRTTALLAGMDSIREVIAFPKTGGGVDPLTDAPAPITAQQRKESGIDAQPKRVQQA
Description: Assay for Asp RNA synthetase-1 from Mycobacterium tuberculosis. The class given is functional. Also on record: scale not given: direction of the effect not stated beside the values. The settings on record: 30 µM.

The target of experiment [2] is Shiga toxin 2 (Escherichia coli O157:H7) (UniProt P09385+P09386). Description: E. coli 0.157:H7 Shiga Toxin SOP - stx2 screening assay. The class given is functional. The arrangement: scale not given: direction of the effect not stated beside the values. The following applies: 30 µM.

Regarding `CN(CC(=O)N1CCCN(Cc2cscn2)CC1)c1cnccn1`, the Percent Effect is -1.02% in experiment [1] and -25.9% in experiment [2].

For the molecule `Cn1ccnc1CN1CCCC1c1noc(C2CC2)n1` (stereo not given), the Percent Effect was -0.426% in experiment [1] and -7.56% in experiment [2].

In the case of `CC(C)CN1CCC(c2nc3c([nH]2)CC(C)(C)CNC3=O)C1` (stereo not given), the Percent Effect in experiment [1] was 1.44%; in experiment [2], -12.2%.

Regarding `Clc1ccccc1-c1nc(CNC2CCc3ncnn3C2)cs1` (stereo not given), the Percent Effect in experiment [1] is -0.745%; in experiment [2], -6.39%.

`Cc1cccc(N2CC[C@@H]3CN(Cc4csc(C)n4)CCO[C@@H]3C2)n1`: the Percent Effect is -1.08% in experiment [1] and -42.6% in experiment [2].

Consider `COc1ncc(C2(O)CCN(Cc3cccs3)CC2)c(OC)n1`, for which the figures for the Percent Effect in experiment [1] and in experiment [2] were -0.868% and -24.4%, respectively.

With `Cc1nccc(C(=O)N2CCCN(Cc3cnn(C(C)C)c3)CC2)n1`, the values for the Percent Effect in experiment [1] and in experiment [2] were -2.77% and -13.2%, respectively.

For the molecule `Cc1csc2ncc(-c3ccnc(N4CCN(C)CC4)n3)c(=O)n12`, the Percent Effect in experiment [1] is 1.78%; in experiment [2] it was -20.6%.

Regarding `CC(=O)c1cccc(S(=O)(=O)N2CSCC2C(=O)NCC(F)(F)F)c1` (stereo not given), the Percent Effect is -1.82% in experiment [1] and -13.6% in experiment [2].

For the molecule `O=C(Cn1ccnc1)N1C[C@@H]2CC[C@H](Oc3ccccc3)[C@@H]2C1`, the Percent Effect in experiment [1] was determined as 5.52%; in experiment [2], 2.5%.

Regarding `Cc1cnn(CCC(=O)N2CCN(c3ncccc3Cl)CC2)c1`, the figures for the Percent Effect in experiment [1] and in experiment [2] were -7% and 13.3%, respectively.

`COCCC(=O)N1CC[C@@H]2O[C@@H](C)C[C@H]2C1`: the Percent Effect was -0.28% in experiment [1] and -0.0436% in experiment [2].

On to `O=C(NCCNc1ncccn1)c1ccc(-c2ccco2)[nH]c1=O`, for which the Percent Effect amounted to 6.93% in experiment [1] and 10.7% in experiment [2].

Regarding `CC(=O)c1cccc(OCC(=O)NS(=O)(=O)c2ccc(C)s2)c1`, the figures for the Percent Effect in experiment [1] and in experiment [2] were -3.8% and -7.24%, respectively.

Turning to `CC(C)c1noc(C(C)N2CCN(Cc3ccccc3C#N)CC2)n1` (stereo not given), the Percent Effect in experiment [1] is -1.01%; in experiment [2], 12.5%.

Regarding `COCCN1CCN(C(=O)C2CC=CC2)Cc2cccnc21`, the results for the Percent Effect in experiment [1] and in experiment [2] were -1.63% and -23.9%, respectively.

Consider `CCOC[C@H]1CC[C@H]2[C@H](CCN2C(=O)c2ccncc2F)O1`, for which the Percent Effect is 5.35% in experiment [1] and -0.318% in experiment [2].

Consider `Cc1csc(N2CCN(CC(=O)Nc3nncs3)CC2C)n1` (stereo not given), for which the Percent Effect was -3.09% in experiment [1] and 3.44% in experiment [2].

`CN(C)Cc1ccnc(C2CCCN2Cc2cc[nH]n2)n1` (stereo not given): the results for the Percent Effect in experiment [1] and in experiment [2] were -4.42% and 9.83%, respectively.

`Cc1nc(CN2CCC3(CCCN(Cc4cnn(C)c4)C3)C2=O)cs1` (stereo not given): the Percent Effect in experiment [1] was -3.23%; in experiment [2], -23.7%.

In the case of `CC1=Nc2c(c(=O)[nH]n2C(C)C)C(c2ccccc2)S1` (stereo not given), the results for the Percent Effect in experiment [1] and in experiment [2] were 1.45% and 1.24%, respectively.

Regarding `CNS(=O)(=O)c1ccc(CNC(=O)NCC2CCOC2)cc1` (stereo not given), the results for the Percent Effect in experiment [1] and in experiment [2] were -4.9% and 25.4%, respectively.

Turning to `Cc1ccc(N2CC[C@H](OCC3CC3)[C@@H]2Cc2cnn(C)c2)nn1`, the Percent Effect in experiment [1] is 2.69%; in experiment [2] it was -6.34%.

Consider `CC(C)c1cc(NC(=O)CN2CCc3c(nc(C(C)C)n3C)C2)on1`, for which the values for the Percent Effect in experiment [1] and in experiment [2] were -3.67% and -13.4%, respectively.

Regarding `Cc1cc(CNc2cc(Cl)ccc2Cl)no1`, the figures for the Percent Effect in experiment [1] and in experiment [2] were -1.12% and 2.51%, respectively.

Regarding `CC(C)NC(=O)Nc1ccc(CNCc2cccc(OC(F)F)c2)cc1`, the Percent Effect in experiment [1] was 4.98%; in experiment [2], -103%.

On to `Cn1cc(C(=O)NC2CCN(Cc3ccn(C)c(=O)c3)CC2)cn1`, for which the Percent Effect in experiment [1] was 1.68%; in experiment [2] it was -28%.

As for `Cc1cc(C)n(C2CN(CC(=O)N3CCOCC3)C2)n1`, the Percent Effect in experiment [1] is -0.655%; in experiment [2], 9.68%.

For `COCCN(C)C[C@@H]1CCC[C@@H]2CN(c3cc(OC)ncn3)C[C@@H]21`, the Percent Effect amounted to 1.66% in experiment [1] and 2.29% in experiment [2].

With `NC(=O)COc1cccc(C(=O)N2CCCC(n3cccn3)C2)c1` (stereo not given), the Percent Effect in experiment [1] is -6%; in experiment [2], -18.8%.

`O=S(=O)(NCCN1CCCCC1Cn1cncn1)c1ccccc1` (stereo not given): the Percent Effect in experiment [1] was 1.46%; in experiment [2], 5.96%.

`CCN(c1ccc(C(=O)N2CCCC2)cc1)S(=O)(=O)CC`: the figures for the Percent Effect in experiment [1] and in experiment [2] were 5.6% and -13.5%, respectively.

Take `CCC1CCCN(C(=O)Cc2csc(-c3ncccn3)n2)C1` (stereo not given): the figures for the Percent Effect in experiment [1] and in experiment [2] were 0.456% and -14.8%, respectively.

On to `O=C(CSc1ccncc1)N1C[C@H]2CC[C@@H]1CN(Cc1cccnc1)C2`, for which the Percent Effect in experiment [1] is 2.67%; in experiment [2], -11.3%.

Turning to `CC(O)CN1CCN(C(=O)c2cccn2Cc2ccncc2)CC1` (stereo not given), the Percent Effect is -3.51% in experiment [1] and 13.7% in experiment [2].

Regarding `Cn1ccnc1CN1CCN(CC(O)c2ccco2)CC1` (stereo not given), the figures for the Percent Effect in experiment [1] and in experiment [2] were 4.07% and 20%, respectively.

In the case of `CNS(=O)(=O)CCCN1CCCC1c1noc(C2CC2)n1` (stereo not given), the Percent Effect in experiment [1] was -2.37%; in experiment [2] it was 4.89%.

Consider `O=C(CCc1nccs1)N1CCN(c2ncccn2)CC1`, for which the results for the Percent Effect in experiment [1] and in experiment [2] were -0.577% and 11.5%, respectively.

On to `CCn1cc(NC(=O)NCC(c2cccs2)N(C)C)cn1` (stereo not given), for which the Percent Effect in experiment [1] was -1.06%; in experiment [2], 24.9%.

In the case of `Cc1ccc(NC2CCN(C(=O)c3cccc4ncccc34)CC2)nn1`, the Percent Effect is 3.98% in experiment [1] and -2.02% in experiment [2].

Take `COc1ccc(CN(Cc2cccnc2)CC2CCCO2)c(OC)c1` (stereo not given): the Percent Effect is -3.99% in experiment [1] and -13.4% in experiment [2].

Turning to `O=C(NC[C@H]1OC[C@@H]2CCN(Cc3ccco3)C[C@@H]21)c1ccsc1`, the Percent Effect in experiment [1] is -1.14%; in experiment [2] it was 4.74%.

As to `COc1ccc(CNCc2c(C)nn(C)c2N2CCOCC2)cc1`, the Percent Effect in experiment [1] was -0.115%; in experiment [2] it was 14.4%.

Turning to `CC(C)(C)c1ccc(C2(C(=O)NCCS(N)(=O)=O)CC2)cc1`, the Percent Effect in experiment [1] was 13.3%; in experiment [2], -15.1%.

Take `O=C(c1ccnnc1)N1C[C@@H]2CC[C@H](Oc3cccc(F)c3)[C@@H]2C1`: the Percent Effect is 3.77% in experiment [1] and -5.52% in experiment [2].
